Test results published in ChEMBL document CHEMBL4513141, “CO-ADD screening of NIH (USA) - Clinical Collection” (2021).
Measured potencies and affinities stand elsewhere.

What was measured:
Staphylococcus aureus = conditions: Concentration 20 uM; ASSAY_TEST Inhibition of Bacterial Growth; detection method Absorption (OD600); MEDIA CAMHB; plate type 384well; NBS; CORNING #3640; time 18 hr
Escherichia coli = conditions: Concentration 20 uM; ASSAY_TEST Inhibition of Bacterial Growth; detection method Absorption (OD600); MEDIA CAMHB; plate type 384well; NBS; CORNING #3640; time 18 hr

Row | SMILES | Inhibition (Staphylococcus aureus) | Inhibition (Escherichia coli)
1 | CC(CCCCC(=O)Nc1ccc(C(F)(F)F)cc1)NCCc1c[nH]cn1.O=C(O)/C=C\C(=O)O.O=C(O)/C=C\C(=O)O (stereo not drawn) | 7.23% | 3.85%
2 | CC(=O)O.NCc1ccc(S(N)(=O)=O)cc1 [MAFENIDE ACETATE] | 12.98% | 1.36%
3 | C#C[C@]1(O)CC[C@H]2[C@@H]3[C@H](C)CC4=C(CCC(=O)C4)[C@H]3CC[C@@]21C [TIBOLONE] | 12.93% | 2.02%
4 | CC(N)(Cc1ccc(O)c(O)c1)C(=O)O (stereo not drawn) [METHYLDOPA (RACEMIC)] | -29.5% | 7.2%
5 | CC(C)NCC(O)c1ccc(NS(C)(=O)=O)cc1.Cl (stereo not drawn) [SOTALOL HYDROCHLORIDE] | -25.28% | 5.97%
6 | NC(=O)c1cnccn1 [PYRAZINAMIDE] | 14.57% | 2%
7 | CC(=O)[C@H]1CC[C@H]2[C@@H]3C[C@H](C)C4=CC(=O)CC[C@]4(C)[C@H]3[C@@H](O)C[C@]12C [MEDRYSONE] | 2.89% | 2.65%
8 | CCC(=C(c1ccccc1)c1ccc(OCCN(C)C)cc1)c1ccccc1 | 2.87% | 6.04%
9 | O=C1N=C([O-])NC1(c1ccccc1)c1ccccc1.[Na+] [PHENYTOIN SODIUM] | 10.31% | 2.45%
10 | CN(C)CCCN1c2ccccc2Sc2ccc(Cl)cc21.Cl [CHLORPROMAZINE HYDROCHLORIDE] | 10.22% | 2.59%
11 | O=S(=O)([O-])CCS.[Na+] [MESNA] | 2.58% | -2.71%
12 | CN1CC(=O)N2[C@H](c3ccc4c(c3)OCO4)c3[nH]c4ccccc4c3C[C@@H]2C1=O | 6.36% | 0.57%
13 | CC=CC(=O)N(CC)c1ccccc1C | 8.78% | 0.72%
14 | CN(C)CCN(Cc1ccccc1)c1ccccn1.Cl [TRIPELENNAMINE HYDROCHLORIDE] | -12.77% | 7.66%
15 | CC[N+](C)(CC)CCOC(=O)C(O)(c1ccccc1)C1CCCCC1.[Br-] (stereo not drawn) [OXYPHENONIUM BROMIDE] | 12.65% | 3.27%
16 | CC[C@H](C)C(=O)O[C@H]1C[C@@H](C)C=C2C=C[C@H](C)[C@H](CC[C@@H]3C[C@@H](O)CC(=O)O3)[C@H]21 [LOVASTATIN] | 9.76% | 0.96%
17 | CC(=O)OCC(=O)C12OC3(CCCC3)OC1CC1C3CCC4=CC(=O)C=CC4(C)C3(F)C(O)CC12C (stereo not drawn) | 19.97% | 7.38%
18 | CC(=O)CCCCn1c(=O)c2c(ncn2C)n(C)c1=O [PENTOXIFYLLINE] | 15.42% | 2.27%
19 | Clc1ccc2c(c1)C(N1CCNCC1)=Nc1ccccc1O2 [AMOXAPINE] | 3.79% | 7%
20 | COc1ccc(OC)c(C(O)CNC(=O)CN)c1.Cl (stereo not drawn) [MIDODRINE HYDROCHLORIDE] | 15.42% | 4.77%

Row | SMILES | Inhibition (Staphylococcus aureus) | Inhibition (Escherichia coli)
21 | CN(C)CC[C@@H](c1ccc(Cl)cc1)c1ccccn1.O=C(O)/C=C\C(=O)O [DEXCHLORPHENIRAMINE MALEATE] | 5.99% | 6.96%
22 | CC(N)C12CC3CC(CC(C3)C1)C2.Cl (stereo not drawn) [RIMANTADINE HYDROCHLORIDE] | 6.08% | -3.07%
23 | Nc1ccn([C@H]2CC[C@@H](CO)O2)c(=O)n1 [ZALCITABINE] | 4.24% | -9.44%
24 | CCN1CC(CCN2CCOCC2)C(c2ccccc2)(c2ccccc2)C1=O.Cl (stereo not drawn) | -18.77% | 2.66%
25 | CC[C@H](C)C(=O)O[C@H]1C[C@H](O)C=C2C=C[C@H](C)[C@H](CC[C@@H](O)C[C@@H](O)CC(=O)[O-])[C@H]21.[Na+] [PRAVASTATIN SODIUM] | 12.65% | 2.41%
26 | CC(C(O)c1ccc(O)cc1)N1CCC(Cc2ccccc2)CC1.O.O=C(O)C(O)C(O)C(=O)O (stereo not drawn) | 9.87% | -1.84%
27 | CC(C)NCC(O)COc1ccc(COCCOC(C)C)cc1.CC(C)NCC(O)COc1ccc(COCCOC(C)C)cc1.O=C(O)/C=C/C(=O)O (stereo not drawn) [BISOPROLOL FUMARATE] | 7.74% | 1.99%
28 | Cl.Clc1ccccc1CN1CCc2sccc2C1 [TICLOPIDINE HYDROCHLORIDE] | 6.77% | 1.84%
29 | CC(C)Cc1ccc(C(C)C(=O)O)cc1 (stereo not drawn) [IBUPROFEN] | -8.87% | 0.37%
30 | Cl.O=C1c2c(O)ccc(O)c2C(=O)c2c(NCCNCCO)ccc(NCCNCCO)c21 | -9.15% | 4.04%
31 | CC(=O)Nc1ccc(CC(=O)O)cc1 [ACTARIT] | -0.71% | 3.54%
32 | CC(=O)CCCCn1cnc2c1c(=O)n(C)c(=O)n2C [LOMIFYLLINE] | 12.49% | 5.02%
33 | Cc1nc2n(c(=O)c1CCN1CCC(c3noc4cc(F)ccc34)CC1)CCCC2 [RISPERIDONE] | 4.53% | 2.58%
34 | CN(C)C(=O)Oc1ccc[n+](C)c1.[Br-] [PYRIDOSTIGMINE BROMIDE] | 10.54% | -0.78%
35 | CC(=O)C1(O)CCC2C3CC(C)C4=CC(=O)C=CC4(C)C3(F)C(O)CC21C (stereo not drawn) | 5.95% | 2.15%
36 | CNNCc1ccc(C(=O)NC(C)C)cc1.Cl [PROCARBAZINE HYDROCHLORIDE] | 12.92% | -2.72%
37 | CCCOc1ccc(C(=O)OCCN(CC)CC)cc1N.Cl [PROPARACAINE HYDROCHLORIDE] | -1.38% | 2.71%
38 | CCN(CC)CCOC(=O)C1(C2CCCCC2)CCCCC1.Cl [DICYCLOMINE HYDROCHLORIDE] | 8.61% | 0.37%
39 | CN1CCCCC1CCN1c2ccccc2Sc2ccc([S+](C)[O-])cc21.O=S(=O)(O)c1ccccc1 (stereo not drawn) [MESORIDAZINE BESYLATE] | -15.92% | 4.24%
40 | CC1CCN(CCCC(=O)c2ccc(F)cc2)CC1.Cl | 4.4% | 6.76%

Row | SMILES | Inhibition (Staphylococcus aureus) | Inhibition (Escherichia coli)
41 | CCCCc1nc(Cl)c(CO)n1Cc1ccc(-c2ccccc2-c2nnn[n-]2)cc1.[K+] [LOSARTAN POTASSIUM] | -19.73% | 5.5%
42 | CC[C@H]1OC(=O)[C@H](C)C(=O)[C@H](C)[C@@H](O[C@@H]2O[C@H](C)C[C@H](N(C)C)[C@H]2O)[C@](C)(OC)C[C@@H](C)C(=O)[C@H](C)[C@@H]2N(CCCCn3cnc(-c4cccnc4)c3)C(=O)O[C@@]21C | 4.38% | 4.81%
43 | O=C(O)CCc1nc(-c2ccccc2)c(-c2ccccc2)o1 [OXAPROZIN] | 10.43% | 2.77%
44 | CCS(=O)(=O)CCn1c([N+](=O)[O-])cnc1C [TINIDAZOLE] | 16.09% | -5.72%
45 | Cl.Clc1cccc(Cl)c1NC1=NCCN1 [CLONIDINE HYDROCHLORIDE] | 11.8% | 4.68%
46 | CC12CCC(=O)C=C1CCC1C2CCC2(C)C1CCC2(O)C(=O)CO (stereo not drawn) | 8.54% | -7.68%
47 | NC(N)=Nc1nc(CSCC/C(N)=N/S(N)(=O)=O)cs1 [FAMOTIDINE] | 6.96% | 3.55%
48 | Cl.OC(CCN1CCCC1)(c1ccccc1)C1CCCCC1 (stereo not drawn) [PROCYCLIDINE HYDROCHLORIDE] | 17.75% | -5.9%
49 | CC[C@]1(O)C[C@@H]2CN(CCc3c([nH]c4ccccc34)[C@@](C(=O)OC)(c3cc4c(cc3OC)N(C=O)[C@H]3[C@@](O)(C(=O)OC)[C@H](OC(C)=O)[C@]5(CC)C=CCN6CC[C@]43[C@@H]65)C2)C1.O=S(=O)(O)O | 14.29% | -3.68%
50 | Nc1nc(N)nc(-c2cc(Cl)ccc2Cl)n1.O=C(O)/C=C\C(=O)O [IRSOGLADINE MALEATE] | 8.27% | 0.86%
51 | Cc1ccc(C)c(OCCCC(C)(C)C(=O)O)c1 [GEMFIBROZIL] | 11.1% | 2.56%
52 | Cn1cnc([N+](=O)[O-])c1Sc1ncnc2[nH]cnc12 [AZATHIOPRINE] | 18.19% | 3.51%
53 | CC(=O)O.CC(C)C[C@H](NC(=O)[C@@H](COC(C)(C)C)NC(=O)[C@H](Cc1ccc(O)cc1)NC(=O)[C@H](CO)NC(=O)[C@H](Cc1c[nH]c2ccccc12)NC(=O)[C@H](Cc1c[nH]cn1)NC(=O)[C@H]1CCC(=O)N1)C(=O)N[C@H](CCCNC(=N)N)C(=O)N1CCC[C@@H]1C(=O)NNC(N)=O | 9.86% | 5.78%
54 | CC(=O)SCC(Cc1ccccc1)C(=O)NCC(=O)OCc1ccccc1 (stereo not drawn) [RACECADOTRIL] | 11.13% | -5.63%
55 | CN(C)CC/C=C1/c2ccccc2COc2ccc(CC(=O)O)cc21.Cl [OLOPATADINE HYDROCHLORIDE] | -18.81% | 1.13%
56 | CC(COc1ccccc1)NC(C)C(O)c1ccc(O)cc1.Cl (stereo not drawn) [ISOXSUPRINE HYDROCHLORIDE] | 10.12% | -2.1%
57 | COc1ccc([C@@H]2Sc3ccccc3N(CCN(C)C)C(=O)[C@@H]2OC(C)=O)cc1.Cl [DILTIAZEM HYDROCHLORIDE] | 12.74% | 5.44%
58 | CCCc1nc(C)c2c(O)nc(-c3cc(S(=O)(=O)N4CCN(CC)CC4)ccc3OCC)nn12.O=C(O)CC(O)(CC(=O)O)C(=O)O | 14.18% | -4.2%
59 | N[C@@H](Cc1cc(I)c(Oc2cc(I)c(O)c(I)c2)c(I)c1)C(=O)O [LEVOTHYROXINE] | -5.39% | -12.96%
